Test results taken from PubChem BioAssay AID1851 (National Center for Advancing Translational Sciences (NCATS), 2009).
The whole screen tested about 16,000 compounds, of which about 4,000 (25%) were called active. About 26% were inconclusive and are not listed. Only a sample is shown. Values without a mark were called inactive. Calls follow the shape of the dose curve; as a rule, active = well fitted curve in the direction sought with a large enough effect; inconclusive = small, poorly fitted or top-dose-only effect, or effect the other way; inactive = no such curve, though single readings can be large or run the other way.

biological target: Cytochrome P450 2C9 (Homo sapiens) (UniProt P11712); assay: Cytochrome panel assay with activity outcomes; conditions: recombinant CYP, pro-luciferin dealkylation, luminescence, p450-cyp2c9; series mostly up to 57.1 µM; activity, negative = inhibition: at the top concentration
% is scaled to controls: 0 for no effect and ±100 for the full control effect.

Cytochrome P450 2C9 (Homo sapiens), sequence (P11712 whole entry, looked up): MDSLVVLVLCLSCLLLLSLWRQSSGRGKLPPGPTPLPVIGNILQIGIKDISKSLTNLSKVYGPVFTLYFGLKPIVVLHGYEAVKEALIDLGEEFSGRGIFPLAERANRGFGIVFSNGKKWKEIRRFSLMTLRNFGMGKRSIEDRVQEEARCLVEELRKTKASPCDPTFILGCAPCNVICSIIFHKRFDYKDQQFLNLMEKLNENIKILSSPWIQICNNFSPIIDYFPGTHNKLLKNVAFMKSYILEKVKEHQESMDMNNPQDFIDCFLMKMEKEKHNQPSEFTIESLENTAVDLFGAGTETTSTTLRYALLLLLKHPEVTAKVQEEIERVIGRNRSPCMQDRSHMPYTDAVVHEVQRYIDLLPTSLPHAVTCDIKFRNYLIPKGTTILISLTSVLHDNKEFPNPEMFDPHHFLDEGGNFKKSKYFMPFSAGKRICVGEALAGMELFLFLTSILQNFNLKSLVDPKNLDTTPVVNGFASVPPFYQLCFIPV

Structure (SMILES)	activity, negative = inhibition	AC50
CCc1c(O)c2c(c(O)c1C(C)=O)C(=O)c1c(cc(O)c(C(=O)O)c1C(=O)O)C2=O	-13.4% [at 11.4 µM]	–
N[C@H](C(=O)O)[C@H](OCc1ccccc1)C(=O)O	–	10 µM (active)
Cc1cnc(CNc2ncnc3ccc(-c4ccccc4C(F)(F)F)cc23)cn1	-21.8% [at 2.29 µM]	–
N#Cc1cccc(-c2nc(Nc3ccccc3)c3ccccc3n2)c1	-3.27% [at 2.29 µM]	–
COCCCNC(=O)CCC(=O)Nc1ccc2nc(N3CCOCC3)cc(C)c2c1	-26.7%	–
Cc1noc(C)c1C(=O)N1CCC2(CC1)CCN(C(c1ccccc1)c1ccccc1)CC2	-8.71%	–
CCC/C=C(\CCC)C(NS(=O)(=O)c1cccc2cccnc12)c1ccc(C(=O)OC)cc1 (stereo not given)	–	1.58 µM (active)
Cc1cccc(NC(=O)CSc2nc(-c3ccccc3)c(C#N)c(=O)[nH]2)c1C	–	0.355 µM (active)
CCOC(=O)c1ccccc1Oc1c(F)c(F)nc(NCCO)c1F	–	6.31 µM (active)
CC(=O)N1CCC2(CC1)CN(Cc1ccccc1)C2	17.2%	–
Nc1ncnc2c([C@@H]3O[C@@H](CO)[C@H](O)[C@@H]3O)nsc12	-6.07% [at 11.4 µM]	–
CN1CCC2(CC1)C1CN(C)CC=C1C(C#N)=C(N)C2(C#N)C#N (stereo not given)	-21.5%	–
Cc1cnnn1-c1ccc(C(=O)CCl)cc1	-4.42%	–
COc1ccc2[nH]cc(CCNc3cc(-c4ccoc4)ncn3)c2c1	-23.3% [at 2.29 µM]	–
O=C1C=C(N2CCN(c3ccccn3)CC2)C(=O)c2c(O)ccc(O)c21	-10.2% [at 11.4 µM]	–
NC(N)=NC(N)=Nc1c(F)c(F)c(F)c(F)c1F	0.138% [at 11.4 µM]	–
N/N=C1/c2ccccc2N[C@H]1OC(=O)Nc1cccc(Cl)c1	-11.6% [at 11.4 µM]	–
CN(C(=O)C(Cl)Cl)c1ccc(OC(=O)c2ccco2)cc1	7.39% [at 25.6 µM]	–
Cc1ccccc1-c1nc(Nc2ccncc2)c2ccccc2n1	-3.63% [at 2.29 µM]	–
Cc1oncc1C(=O)Nc1ccc(C(F)(F)F)cc1	-29.1% [at 25.6 µM]	–
C1CCC(N=C(NC23CC4CC(CC(C4)C2)C3)N2CCOCC2)CC1	11.7%	–
Clc1ccccc1-c1nc(-n2ccnc2)c2ccccc2n1	-16.4% [at 2.29 µM]	–
C/C(=N\NC(=O)c1ccc(Br)cc1)c1ccccc1	9.36%	–

Structure (SMILES)	activity, negative = inhibition	AC50
Cn1c(=O)c2c(nc(N3CCN(c4ccccn4)CC3)n2Cc2ccc(Cl)cc2Cl)n(C)c1=O	-25.2%	–
COC(=O)[C@@]1(Cc2ccc(F)cc2)[C@H]2c3cc(C(=O)N4CCCC4)n(CCc4c[nH]c5ccc(OC)cc45)c3C[C@H]2CN1C(=O)c1ccccc1	–	7.94 µM (active)
N#C/C(=C/c1cccc(C(F)(F)F)c1)c1nc(CCN2C(=O)c3ccccc3C2=O)cs1	–	0.178 µM (active)
Cc1noc(C)c1C(=O)N1CCC2(CCN(Cc3ccncc3)CC2)CC1	-13.8%	–
Cc1ccccc1OCCCn1c(=O)sc2ccccc21	–	5.01 µM (active)
CCOC(=O)c1ccc(N/C(=N\S(=O)(=O)c2ccccc2C)c2ccccc2)cc1	–	3.98 µM (active)
CC[C@]1(O)C[C@@H]2CN(CCc3c([nH]c4ccccc34)[C@](C(=O)OC)(c3cc4c(cc3OC)N(C)[C@H]3[C@](O)(C(=O)OC)[C@@H](C(=O)OC)[C@@]5(CC)C=CCN6CC[C@@]43[C@@H]65)C2)C1	-6.34%	–
CCOC(=O)N1CCN(C(=O)c2ccc(Cl)c(S(=O)(=O)N3CCOCC3)c2)CC1	-23.4%	–
CCCc1nnc(NC(=O)CCC(=O)NCc2ccccc2OC)s1	-27%	–
Cc1ccc(C(=O)N/N=C\c2ccc[nH]2)cc1[N+](=O)[O-]	-14.6%	–
COc1cccc(C(=O)N(C)c2nnc(-c3ccncc3)s2)c1	–	2 µM (active)
CCOC(=O)CCCNC(=O)CCCNC(=O)C(c1ccccc1)c1ccccc1	-21.3%	–
O=C1CCCCCC1C1(O)C(=O)Nc2ccc(Br)cc21 (stereo not given)	-11.1%	–
Cc1cc(C)c2cc(C#N)c(NCCOC(=O)c3ccccc3C)nc2c1	–	2.51 µM (active)
O=C1C2C3C=CC(C2C(=O)N1CN1CCOCC1)C1C2C(=O)N(CN4CCOCC4)C(=O)C2C31 (stereo not given)	-4.42% [at 11.4 µM]	–
Cc1cccc(-c2nsc(SCC(=O)Nc3nccs3)n2)c1	–	1.58 µM (active)
CCOc1c2ccc(C(=O)NCc3ccc(OC(F)(F)F)cc3)cc2nn1C	–	15.8 µM (active)
O=c1cc(CSc2nnc(-c3cccnc3)n2-c2ccccc2F)nc2sccn12	-21.9%	–
N[C@](CC1c2ccccc2Oc2ccccc21)(C(=O)O)[C@@H]1C[C@@H]1C(=O)O	-5.63%	–
Cc1noc(C)c1-c1nccc(NCc2cccnc2)n1	3.9% [at 2.29 µM]	–
N[C@H](C(=O)O)c1nn[nH]n1	11.8%	–
CCNc1ncc2nc(-c3cccs3)c(=O)n(C[C@H]3CCCO3)c2n1	-6.53%	–
